Shiga toxin inh: A qHTS for Small Molecule Inhibitors of Shiga Toxin; inhibition, % at 38.7 µM; Vero cells, Shiga toxin protein synthesis inhibition reporter; 290,000 compounds, 9.2% hits; in the data active means inhibition mostly above about 28%, no sharp cut-off; inactive means mostly below about 43%; further: 0% is about no effect
Tb PYK inh: qHTS of Trypanosoma Brucei Inhibitors. 410,000 compounds, 0.12% hits. pyruvate kinase (Trypanosoma brucei), Q57TT1. TbPYK enzyme, Kinase-Glo Plus ATP luminescence, 45 min. Potency, µM (series often up to 76.8 µM), without a hit: top-dose activity, negative = inhibition, most hits filed as inhibitors; further: potency means the concentration at half of the fitted maximal effect; on the % scale 0 is the no-effect control and ±100 the full control effect; nearly all actives have a fitted effect of over 50% in size
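Readout: single end-point luminescence (Kinase-Glo Plus, 10 min). Reaction conditions were TbPYK/substrate plus 130 uM ADP, 45 min at RT, pH 7.2 TEA buffer. No-enzyme wells served as controls, and data were normalized before concentration-response fitting.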
SARS PLP yeast: qHTS of Yeast-based Assay for SARS-CoV PLP | S. cerevisiae expressing SARS-CoV PLpro, growth rescue | Potency, µM (series often up to 32.9 µM), for inactives: top-dose activity, positive = growth rescue, most hits filed as activators | 330,000 compounds, 0.19% hits; calls by dose curve; further: potency means the concentration at half of the fitted maximal effect; 0% is about no effect; nearly all actives have a fitted effect of over 55% in size
NS1 function inh: qHTS Assay for Inhibitors of Influenza NS1 Protein Function. Potency, µM (highest dose often 46.1 µM), inactives show at the top dose activity, positive = more growth. 270,000 compounds, 0.4% hits. AID 2326, 2010; calls by dose curve; further: potency means the concentration at half of the fitted maximal effect; actives are rising curves; nearly all actives have a fitted effect of over 50% in size
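S. cerevisiae expressing influenza A NS1, grown in glucose, washed, then diluted 1:100 into pH 6.0 -URA galactose medium with 23 nl compound. Growth recovery read as OD600; NS1-free strain serves as control.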
CHX counter: Cycloheximide Counterscreen for Small Molecule Inhibitors of Shiga Toxin. 300,000 compounds, 12% hits. max response, %. cell reporter, cycloheximide protein synthesis inhibition counterscreen; in the data active means max response mostly above about 13%, no sharp cut-off; inactive means mostly below about 14%; further: read at 38.3 µM for the half of the compounds with a filed dose; 0% is about no effect
LmPK inh: qHTS Assay for Inhibitors of Leishmania Mexicana Pyruvate Kinase (LmPK); Q27686; purified LmPK, Kinase-Glo ATP luminescence, 1 h; Potency, µM (series often up to 57.5 µM), inactives show at the top dose activity change, negative = inhibition, most hits filed as inhibitors; 290,000 compounds, 0.37% hits; AID 1721, 2009; further: potency means the concentration at half of the fitted maximal effect; on the % scale 0 is the no-effect control and ±100 the full control effect
Target sequence (Q27686 whole entry, looked up): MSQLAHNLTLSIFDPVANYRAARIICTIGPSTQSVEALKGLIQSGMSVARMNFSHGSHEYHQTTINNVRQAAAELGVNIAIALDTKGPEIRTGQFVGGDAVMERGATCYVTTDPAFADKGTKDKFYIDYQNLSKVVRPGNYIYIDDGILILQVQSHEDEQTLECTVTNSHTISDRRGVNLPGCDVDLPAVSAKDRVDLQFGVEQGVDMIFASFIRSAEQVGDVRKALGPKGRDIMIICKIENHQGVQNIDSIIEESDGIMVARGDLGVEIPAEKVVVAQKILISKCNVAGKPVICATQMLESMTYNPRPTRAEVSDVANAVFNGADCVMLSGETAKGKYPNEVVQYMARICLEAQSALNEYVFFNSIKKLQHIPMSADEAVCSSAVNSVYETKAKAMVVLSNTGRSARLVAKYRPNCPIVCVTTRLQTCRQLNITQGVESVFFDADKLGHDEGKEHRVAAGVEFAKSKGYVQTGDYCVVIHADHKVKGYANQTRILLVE
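Screened at intermediate enzyme activity to detect both inhibitors and activators: LmPK at 0.1 nM, with a 0.5 nM enzyme column as activation reference. PEP 0.5 mM, ADP 0.1 mM; ATP detected by luminescence after 1 h.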
An asterisk follows results filed as active; u = inconclusive; x = not tested or not shown; + = active, no number. Many of the other results were omitted from the sample, so hits are more common in it than they were. Unless noted, the call rests on the fitted dose curve; in most records, active means well fitted curve in the direction sought with a large enough effect; inconclusive means small, poorly fitted or top-dose-only effect, or another doubt; inactive means no such curve, though single readings can be large; an effect the other way counts as inactive or inconclusive.

SMILES	Shiga toxin inh	Tb PYK inh	SARS PLP yeast	NS1 function inh	CHX counter	LmPK inh
CCOC(=O)c1c(C)[nH]c(C(=O)Nc2ccc(C)c(Cl)c2)c1C	103.0*	x	6.3%	-3.5%	34.7*	0.9%
CC(=O)Nc1ccc2nc(SCC(=O)Nc3ccc(N4CCOCC4)c(Cl)c3)sc2c1	98.0*	-11.2%	5.3%	-10.8%	68.6*	4.5%
COc1ccc(-c2nnc(SCc3ccccc3F)o2)cc1	118.3*	1.5%	3.9%	-66.8%	46.6*	-4.0%
Cc1c(C(=O)N2CCC(C)CC2)c(S(=O)(=O)N2CCN(c3cccc(Cl)c3)CC2)c(C)n1C	x	2.0%	x	x	x	x
N#Cc1ccc(CN2CCCC3(CCN(C(=O)c4ccncc4)CC3)C2)cc1	x	-7.3%	x	x	x	x
Cc1ccc(NC(C(=O)c2ccccc2)c2ccccc2)cc1 (centres undefined)	x	-9.4%	x	x	x	x
O=C(O)Cn1cnc2c(oc3ccccc32)c1=O	-4.8	2.1%	0.6%	4.4%	3.9	0.3%
C[C@H](CO)N1C[C@H](C)[C@@H](CN(C)C(=O)Nc2ccccc2F)OCc2cnnn2CCCC1=O	x	-13.8%	x	x	x	x
CN1CCN(Cc2nc(-c3cccs3)no2)CC1c1ccccc1 (centres undefined)	9.8	3.8%	0.6%	1.7%	-1.6	0.4%
O=C(COc1ccc2c(c1)OCO2)Nc1nccs1	58.4*	u	-3.4%	-8.0%	28.1	14.1µM*
CCSc1nc2sc3c(c2c(=O)[nH]1)CCCC3	-10.0	2.5%	15.0%	-4.8%	-1.7	5.2%
COc1cc(NC(=O)c2ccc3snnc3c2)cc(OC)c1	23.0	-3.9%	-1.0%	2.4%	28.6*	1.4%
O=C1CCn2nc(-c3ccc(Cl)cc3)cc2N1	78.7*	-1.3%	-13.0%	-20.6%	44.2*	-13.7%
CCc1ccc([C@@H]2C[C@H]3[C@@H](CN2S(=O)(=O)c2ccc(C)cc2)C(=O)C[C@@H](c2ccccc2F)N3S(=O)(=O)c2ccc(C)cc2)cc1	x	2.8%	x	x	x	x
O=C(O)CSC1CC(=O)N(c2ccc(F)cc2)C1=O (centres undefined)	x	-8.9%	x	x	x	x
CCOc1ccccc1/C=N/Nc1ccnc(=O)[nH]1	28.2	8.9%	-0.6%	16.0%	24.4*	-2.3%
Cc1ccc(OCC(=O)c2cc(C)c(C)cc2C)c([N+](=O)[O-])n1	18.9	-8.9%	-4.1%	-7.8%	1.5	4.4%
COc1ccc(/C=C/C(=O)Nc2ccccc2C(=O)N2CCCC2)cc1	52.5*	x	-5.0%	-2.6%	24.2	-6.8%
Cc1ccc2nc(-c3ccc(N4C(=N)SC5CS(=O)(=O)CC54)cc3)sc2c1 (centres undefined)	126.3*	-1.0%	6.2%	20.8%	46.4*	1.0%
Fc1cnc(N/N=C/c2ccc(-c3ccc(Br)cc3)o2)nc1N1CCOCC1	57.7*	-1.7%	-1.7%	0.5%	34.2*	1.0%
O=C(c1cc(-c2ccco2)nn1-c1cccc(Cl)c1)N1CCCCC1	-1.5	10µM*	28.6%	-13.4%	-1.4	-25.3%
O=C(CSc1nc(-c2ccc(F)cc2)cs1)NCC1CCCO1 (centres undefined)	x	-3.1%	5.1%	x	x	x
CC(=O)/C(N=Nc1ccc(C(=O)O)cc1)=C(\C)O	3.5	-13.0%	-1.4%	-1.0%	-1.9	u
CCOC(=O)Cc1csc(N/N=C/c2ccccc2)n1	104.1*	-4.1%	16.0%	-4.2%	60.9*	-7.7%
COCC(=O)N(Cc1cc2cc(OC)ccc2[nH]c1=O)c1ccccc1	33.8	-3.2%	1.2%	5.7%	16.4*	7.7%
SMILES	Shiga toxin inh	Tb PYK inh	SARS PLP yeast	NS1 function inh	CHX counter	LmPK inh
COc1ccc(C2CC2C(=O)c2ccccn2)cc1 (centres undefined)	45.9	-3.6%	-4.8%	x	41.1*	-14.1%
CCn1c2ccccc2c2c3ncc4cccn4c3ccc21	28.1	-6.0%	-0.3%	2.7%	15.8*	3.3%
CCCCCCCCSc1nnc(-c2ccc(OC)cc2)o1	-7.3	2.1%	-0.5%	11.0%	-3.8	-14.5%
CSc1nc(-c2ccccc2)cn1-c1ccc(NC(C)=O)cc1	79.2*	-16.9%	-3.5%	x	34.6*	-16.4%
O=C(Nc1ccccc1)O[C@@H]1C[C@H]2CCC(=O)N3CC[C@@H](C1)[C@@H]23	38.2*	x	-9.8%	-29.7%	31.1*	-5.4%
COc1cccc(/C=C/C(=O)Nc2ccc(C(=O)Nc3cccc(S(N)(=O)=O)c3)cc2)c1OC	-3.4	-0.1%	0.7%	-6.8%	5.3	2.8%
CCOC(=O)N1CCN(C(=O)/C(=C/c2cccc3ccccc23)NC(=O)c2ccc(OC)cc2)CC1	11.1	-5.5%	-1.0%	8.2%	16.9*	2.2%
C/C(N)=C(/C#N)C(=O)CSc1nc(-c2ccccc2)c(-c2ccccc2)o1	-6.9	-2.1%	-8.8%	-15.7%	17.0	0.2%

High-throughput results (PubChem BioAssay)
